VP16 counter: Gal4-VP16 reporter inhibition counter-screen; hit rate 3.5% among 310,000; Drosophila S2 Gal4-VP16 UAS-luciferase, luminescence, 20 h; AID 2546; Potency, µM (series often up to 53.6 µM), actives largely listed as inhibitors;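 note: Gal4-VP16 expression switched on by copper sulfate through the metallothionein promoter; nearly all actives have a fitted effect of over 50% in size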
Chronic BCR inh: blocks chronic active B-cell receptor signaling; ABC-DLBCL IkBa-CBG/CBR reporter, luminescence ratio, 4 h; Potency, µM (doses to about 46.1 µM), actives largely listed as inhibitors; hit rate 0.05% among 340,000; active = well fitted inhibition curve with a large enough effect in the signal ratio, with a control signal flat, not every such curve was filed as active; inconclusive = small, poorly fitted or top-dose-only effect, or effect the other way, or a change in a side signal; the % refers to the signal ratio
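TMD8 human ABC-DLBCL cells with doxycycline-inducible IκBα–green luciferase fusion and unfused red luciferase, in 0.5% FBS medium; compounds up to 46 uM, 4 h at 37C. Green/red luminescence ratio, filter-overlap corrected, fitted to concentration-response curves.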
SW480 rereplic: inducers of DNA re-replication in SW480 colon cancer cells; SW480 DNA re-replication, Hoechst DNA content imaging, 48 h; Potency, µM (doses to about 46.1 µM), most hits filed as activators; hit rate 1.8% among 340,000; note: nearly all actives have a fitted effect of over 55% in size
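Per well, 250 cells were exposed to pinned compound for 48 hr. Nuclear DNA was visualised with Hoechst (40 min, 37 C) and total object intensity recorded by fluorescence scanning.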
RORgamma inh: ROR gamma (mouse) transcription inhibition; AID 2551; Potency, µM (top dose mostly 53.6 µM), actives largely listed as inhibitors; Drosophila S2 Gal4-RORgamma UAS-luciferase reporter, 20 h; P51450; hit rate 5.4% among 310,000; note: nearly all actives have a fitted effect of over 60% in size
Target sequence (P51450 whole entry, looked up, the tested form may be a part): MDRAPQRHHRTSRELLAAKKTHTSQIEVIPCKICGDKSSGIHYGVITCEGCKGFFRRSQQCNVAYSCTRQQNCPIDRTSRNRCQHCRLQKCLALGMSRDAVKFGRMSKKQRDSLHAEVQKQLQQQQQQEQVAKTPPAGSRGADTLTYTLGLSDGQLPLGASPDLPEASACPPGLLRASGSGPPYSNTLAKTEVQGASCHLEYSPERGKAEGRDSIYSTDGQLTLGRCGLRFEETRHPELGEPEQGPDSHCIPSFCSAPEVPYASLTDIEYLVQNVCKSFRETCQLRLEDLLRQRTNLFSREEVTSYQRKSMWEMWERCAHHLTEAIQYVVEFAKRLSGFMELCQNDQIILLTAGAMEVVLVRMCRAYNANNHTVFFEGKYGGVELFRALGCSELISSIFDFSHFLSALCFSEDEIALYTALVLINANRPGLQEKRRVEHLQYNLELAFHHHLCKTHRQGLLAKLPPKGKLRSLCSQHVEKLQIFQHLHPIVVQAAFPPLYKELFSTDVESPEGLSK
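Drosophila S2 cells stably expressing Gal4-DBD/mouse RORγ fusion under metallothionein promoter plus UAS-luciferase; compound 1 h, then 700 uM CuSO4 induction for 20 h at ambient temperature; inhibition read as reduced luminescence.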
MCF10A rerep: DNA re-replication induction in MCF 10a cells; MCF 10A DNA re-replication, Hoechst nuclear intensity, 48 h; Potency, µM (highest dose often 46.1 µM), most hits filed as activators; hit rate 2.9% among 350,000; AID 624296; note: nearly all actives have a fitted effect of over 50% in size
Giardia killer: Giardia lamblia killing. Giardia lamblia trophozoite viability. hit rate 0.15% among 340,000. activity change, % at 7.66 µM, hits read low; in the data active = activity change below about -80%; inconclusive = between about -30% and that limit;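 note: parasites exposed to compound for two days anaerobically before the ATP read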
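Killing of trophozoites was scored by loss of ATP luminescence after a 48 hrs anaerobic exposure to compounds at 37 deg C, using 100 cells per well.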
A number is an active result; [ ] = dose if it differs, or a comment. Most compounds without a hit are left out; they make up all but 8.3% or so of the library. Unless noted, calls come from the whole dose curve; as a rule, active = well fitted curve in the direction sought with a large enough effect; inconclusive = small, poorly fitted or top-dose-only effect, or another doubt; inactive = no such curve, though single readings can be large; an effect the other way counts as inactive or inconclusive.

For C=CCC(C)(Nc1ccccc1)C(=O)OCC (stereo not drawn) the results were VP16 counter inactive and RORgamma inh inactive.
For Oc1c(C(Nc2ccccn2)c2ccccc2F)ccc2cccnc12 (stereo not drawn) the results were Giardia killer inactive.
For O=C(N/N=C/c1ccc(Cl)cc1Cl)c1ccc2nc[nH]c2c1 the results were VP16 counter inactive, Chronic BCR inh inactive, SW480 rereplic inactive, RORgamma inh inactive, MCF10A rerep inactive and Giardia killer inactive.
Screening CCC(CC)NC(=O)C1CCN(c2ccc(S(=O)(=O)N3CCOCC3)cc2[N+](=O)[O-])CC1 returned Chronic BCR inh inconclusive, SW480 rereplic inactive, MCF10A rerep inactive and Giardia killer inactive.
For COc1ccc(C2CC(c3ccccc3)Oc3c(C)ccc(C)c32)cc1 (stereo not drawn) the results were VP16 counter inactive, RORgamma inh inactive and Giardia killer inactive.
C/C(=N\NC1=NCCN1)c1ccccc1 was read as VP16 counter inactive, Chronic BCR inh inactive, SW480 rereplic inactive, RORgamma inh inactive, MCF10A rerep inactive and Giardia killer inactive.
For CC(C)CN(C(=O)CCNC(=O)c1ccc(Cl)cc1)c1c(N)n(CC(C)C)c(=O)[nH]c1=O the results were Chronic BCR inh inactive, SW480 rereplic inactive, MCF10A rerep inactive and Giardia killer inactive.
`CCOC(=O)N1CCN(C(=O)c2ccc3c(c2)NC(=O)/C(=C\c2cccc(C)c2)S3)CC1` gave VP16 counter inactive, Chronic BCR inh inactive, SW480 rereplic inactive, RORgamma inh inactive, MCF10A rerep 18µM and Giardia killer inconclusive.
For COc1ccc(/C=N/NC(=O)c2cccc(NC(=O)c3ccccc3Cl)c2)cc1 the results were VP16 counter inactive, Chronic BCR inh inconclusive, SW480 rereplic 6.5µM, RORgamma inh inactive, MCF10A rerep 2.6µM and Giardia killer inactive.
O=C(N/N=C\c1ccc([N+](=O)[O-])o1)C1COc2ccccc2O1 (stereo not drawn) was read as VP16 counter inconclusive, Chronic BCR inh inactive, SW480 rereplic inconclusive, RORgamma inh inactive, MCF10A rerep inconclusive and Giardia killer -82.4.
`COc1ccc(CNC(=S)NCc2ccc(OC(C)C)cc2)cc1` gave VP16 counter inactive, Chronic BCR inh inactive, SW480 rereplic inconclusive, RORgamma inh inconclusive, MCF10A rerep inconclusive and Giardia killer inactive.
Cc1cc(N/N=C/c2ccc(N(C)C)cc2)c2ccccc2n1 was read as VP16 counter inconclusive, Chronic BCR inh inactive, SW480 rereplic inconclusive, RORgamma inh 15.8µM, MCF10A rerep inconclusive and Giardia killer inactive.
`O=C(COc1ccc(Br)cc1)NNC(=S)NCc1ccccc1` gave VP16 counter inconclusive, Chronic BCR inh inactive, SW480 rereplic inactive, RORgamma inh inconclusive, MCF10A rerep inactive and Giardia killer inactive.
`COc1c(C(=O)Nc2ccc(Cc3ccncc3)cc2)ccc2ccccc12` gave VP16 counter inconclusive, Chronic BCR inh inconclusive, SW480 rereplic inconclusive, RORgamma inh inconclusive, MCF10A rerep 23µM and Giardia killer inactive.
COc1ccc(OC)c(NC(=O)CCCN2C(=S)NC(C)(C)CC2C)c1 (stereo not drawn) was read as VP16 counter 18µM, Chronic BCR inh inactive, SW480 rereplic inactive, RORgamma inh 11µM, MCF10A rerep inactive and Giardia killer inactive.
`O=C(N/N=C\c1ccc([N+](=O)[O-])s1)C1COc2ccccc2O1` (stereo not drawn) gave VP16 counter 2.82µM, Chronic BCR inh inactive, SW480 rereplic inactive, RORgamma inh 3.55µM, MCF10A rerep inactive and Giardia killer -85.1.
For c1ccc(SCc2nc(-c3ccncc3)no2)cc1 the results were VP16 counter 11µM, Chronic BCR inh inactive, SW480 rereplic inactive, RORgamma inh inconclusive, MCF10A rerep inconclusive and Giardia killer inactive.
Screening COc1ccc(-c2nnc(SCC(=O)Nc3ccccc3OC)o2)cc1 returned VP16 counter inactive, Chronic BCR inh inconclusive, SW480 rereplic inconclusive, RORgamma inh inactive, MCF10A rerep inactive and Giardia killer inactive.

From PubChem BioAssay
